The record followed here is PubChem BioAssay (NCATS).

Records with an inconclusive call do not appear. A number with no mark means an inactive call. Activity calls are given as the source filed them. Calls follow the shape of the dose curve; as a rule, active = well fitted cell-killing curve with a large enough effect; inconclusive = small, poorly fitted or top-dose-only effect; inactive = flat fitted curve, though single readings scatter.
Potency is read from the fitted curve at half-maximal effect.

The nature of the assay: qHTS of pediatric cancer cell lines to identify multiple opportunities for drug repurposing: Primary screen for BT-12 cells (AID 1347101). Also: nearly all actives have a fitted effect of over 25% in size. Conditions: BT-12 viability, CellTiter-Glo luminescence, 48 h; series mostly up to 57.3 µM; activity change, negative = cytotoxic: at the top concentration. An excerpt:
Drug repurposing or repositioning has been offered as a strategy for drug development in oncology programs. This approach has special potential for childhood cancers and other rare or orphan diseases, where the expected return on new drug development has been a disincentive to pharmaceuticals.
In this project we exploit the poly-pharmacology of drugs to discover new indications via phenotypic screening of a panel of 19 well-characterized cell lines derived from solid tumors seen in children and adolescents. The goal is to identify approved drugs with previously unrecognized anticancer properties that has the potential to reveal new mechanisms and biological processes involved in carcinogenesis or drug resistance. We employed a titration-based paradigm (quantitative high-throughput screening or qHTS), where all compounds were tested at multiple concentrations for their effect on cell viability. Concentration-response curves (CRCs) were derived directly from the primary screen, and both potency and efficacy values were used to identify compounds with robust bioactivity profiles. We screened the NIH Chemical Genomics Center (NCGC) Pharmaceutical Collection (NPC) and Mechanism Interrogation Plate (MIPE) small molecule collections of approved and investigational compounds against these cell lines; and measured metabolically active cells after 48 hours of compound treatment as a proxy for cell viability.
Assay Submitter: Nathalia J. Martinez, National Center for Advancing Translational Sciences, National Institutes of Health, Rockville, MD, USA; email: natalia.martinez@nih.gov
[1] Shen, M et al. Quantitative high-throughput phenotypic screening of pediatric cancer cell lines identifies multiple opportunities for drug repurposing. Oncotarget 2017 Dec 19;9(4):4758-4772. PMID 29435139.
The cells were obtained from University of North Carolina (UNC), Pediatric Preclinical Testing Program (PPT), and Coriell Institute (CI).
qHTS cell viability assay:
Cells were assayed in growth media at a density of 500-1,000 cells/well. Five microliters of cells were dispensed into 1,536-well, white, solid-bottom, TC-treated plates (Greiner Bio One) using a multidrop dispenser and incubated at 37 degrees C, 5% CO2, under a humidified atmosphere for 5 hours. Twenty-three nanoliters of compounds and controls (neutral control DMSO or positive control bortezomib at final concentration of 2.3 µM) were subsequently transferred by Kalypsys pintool. For primary screens, the MIPE collection was tested at 11-point dilutions (final concentrations range from 0.78 nM to 46 µM) and the NPC collection at 8-point dilutions (final concentrations range from 0.59 nM to 46 µM). Compounds tested in follow-up screens were assayed at 11-point dilutions. Cells were incubated for 48 hours, followed by addition of 3 µL of CellTiter-Glo (Promega). After a 15 min incubation at room temperature, samples were analyzed for luminescence intensity using a ViewLux High-throughput CCD imager equipped with clear filters.
Regarding `CCC1Nc2cc(Cl)c(S(N)(=O)=O)cc2S(=O)(=O)N1` (stereo not given), the “activity change, negative = cytotoxic” value was 4.68%.
Consider `CC[N+](C)(CC)CCOC(=O)C(O)(c1ccccc1)C1CCCCC1` (stereo not given), for which the “activity change, negative = cytotoxic” value is 3.41%.
`CC(=O)Nc1ccc(OCC(O)CNC(C)C)cc1` (stereo not given): the “activity change, negative = cytotoxic” value was 7.82%.
Same read-out and setting: under `CC(C)(C)NCC(O)COc1cccc2c1C[C@H](O)[C@H](O)C2` (stereo not given in full) stands 15.5%; under `COc1ccc(CN(CCN(C)C)c2ncccn2)cc1`, -2.85%; under `N/C(=N\N=C\c1ccc(Cl)cc1)N/N=C/c1ccc(Cl)cc1`, -26%.
For the compound `O=C(CCN1CCN2CCCC2C1)N1c2ccccc2Sc2ccc(Cl)cc21` (stereo not given), the “activity change, negative = cytotoxic” value was -12.5% [at 20.1 µM].
`CCc1ccc(C(=O)C(C)CN2CCCCC2)cc1` (stereo not given): the “activity change, negative = cytotoxic” value was -15%.
The same measure, in the same setting: the figure for `COc1ccc(CCN(C)CCCN2CCc3cc(OC)c(OC)cc3CC2=O)cc1OC` is -2.3%; for `CCc1oc2ccccc2c1C(=O)c1cc(I)c(O)c(I)c1` it is -9.61%.
For `CCCN(CCc1cccs1)[C@H]1CCc2c(O)cccc2C1`, the “activity change, negative = cytotoxic” value was -15%.
In the case of `COc1cc(C(=O)NCc2ccc(OCCN(C)C)cc2)cc(OC)c1OC`, the “activity change, negative = cytotoxic” value is 5.46%.
As for `c1ccc(-c2nc[nH]c2-c2ccccc2)cc1`, the “activity change, negative = cytotoxic” value was -6.06%.
In the case of `CC(CNC1CCCCC1)OC(=O)c1ccccc1` (stereo not given), the “activity change, negative = cytotoxic” value is -2%.
As for `O=C(O)c1ccc(S(=O)(=O)N(Cl)Cl)cc1`, the “activity change, negative = cytotoxic” value is 10.7%.
For the compound `C=C[C@H]1CN2CC[C@H]1C[C@@H]2[C@@H](O)c1ccnc2ccc(OC)cc12`, the “activity change, negative = cytotoxic” value was 1.52%.
For `CCN1CCN(C(=O)N[C@@H](C(=O)N[C@@H]2C(=O)N3C(C(=O)O)=C(CSc4nnnn4C)CS[C@H]23)c2ccc(O)cc2)C(=O)C1=O`, the “activity change, negative = cytotoxic” value is 0.376%.
Regarding `CCCCCCCCCCCCSCCOCCO`, the “activity change, negative = cytotoxic” value is -4.13%.
As to `O=C(Nc1ncc([N+](=O)[O-])s1)c1cccs1`, the Potency is 12.3 µM (active).
Turning to `CCNC(=O)/C=C/c1cccc(Br)c1`, the “activity change, negative = cytotoxic” value is -1.41%.
Take `CN1CCN(c2c(F)cc3c(=O)c(C(=O)O)cn4c3c2SCC4)CC1`: the “activity change, negative = cytotoxic” value was -1.82%.
For the compound `Cc1c(-c2ccccc2)oc2c(C(=O)OCCN3CCCCC3)cccc2c1=O`, the “activity change, negative = cytotoxic” value is 8.38%.
In the case of `NC(N)=NN=C(/C=C/c1ccc([N+](=O)[O-])o1)/C=C/c1ccc([N+](=O)[O-])o1`, the Potency was 0.978 µM (active).
`COc1ccc(S(=O)(=O)N2c3ccc(Cl)cc3[C@@](O)(c3ccccc3Cl)[C@H]2C(=O)N2CCC[C@@H]2C(N)=O)cc1OC`: the “activity change, negative = cytotoxic” value is -14%.
For `COc1cc(C(=O)N2CCCCCCC2)cc(OC)c1OC`, the “activity change, negative = cytotoxic” value is 3.21%.
With `NC1CCN(c2nc3c(cc2F)c(=O)c(C(=O)O)cn3-c2ccc(F)cc2F)C1` (stereo not given), the “activity change, negative = cytotoxic” value is -4.51%.
Still for that read-out and setting: the figure for `CC(=O)O[C@]1(C(C)=O)CC[C@H]2[C@@H]3C=C(C)C4=CC(=O)CC[C@]4(C)[C@H]3CC[C@@]21C` is 0.232%; for `CN(C)CCOC(c1ccc(Cl)cc1)c1ccccn1` (stereo not given) it is -2.65%.
With `CCCc1ncc(C[n+]2ccccc2C)c(N)n1`, the “activity change, negative = cytotoxic” value is 3.59%.
The same measure, in the same setting: the figure for `CCCCCCCC/C=C\CCCCCCCCN` is 10.2%; for `CC(=O)Nc1ccc(CC(=O)O)cc1` it is -2.54%; for `O=S(c1cc(Cl)cc(Cl)c1O)c1cc(Cl)cc(Cl)c1O` it is 3.94%.
The same measure, in the same setting: under `O=[N+]([O-])c1cccc(S(=O)(=O)NCCNS(=O)(=O)c2cccc([N+](=O)[O-])c2)c1` stands -11.3%; under `N=C(N)N1CCc2ccccc2C1`, -5.09% [at 6.03 µM].
Turning to `O=C(Nc1ccc([N+](=O)[O-])cc1)Nc1ccc([N+](=O)[O-])cc1`, the “activity change, negative = cytotoxic” value was 2.55%.
As for `Cc1ccc(O)c([C@H](CCN(C(C)C)C(C)C)c2ccccc2)c1`, the “activity change, negative = cytotoxic” value is -14.1%.
For `CC(=O)OCC(=O)[C@H]1CC[C@H]2[C@@H]3CCC4=CC(=O)CC[C@]4(C)[C@H]3CC[C@]12C`, the “activity change, negative = cytotoxic” value is -0.613%.
Consider `CCOC(=O)c1c(N)sc2c1CCN(Cc1ccccc1)C2`, for which the Potency is 17.4 µM (active).
Consider `CCOC(=O)C(C#N)=C(c1ccccc1)c1ccccc1`, for which the “activity change, negative = cytotoxic” value was -19.5%.
Regarding `CCCCCCCCCCCCCC(=O)OC(C)C`, the “activity change, negative = cytotoxic” value is 12.4%.
